“And” between values parts separate entries of the source, which are not always exact repeats. Identical values can stand only once. About 390 (8.9%) of roughly 4,400 compounds showed an effect of 50% or more. This is one part of a sample in which strong results are shown more often than they occur.
Test system: Trypanosoma brucei
Test: DNDI: Inhibition of Human African Trypanosomiasis, SBRI 427, in vitro at 2 ug.mL-1
Format: functional

SMILES | % inhibition
CCOc1ccccc1CN/C(=N\O)c1ccc(C)nc1OCc1ccccc1F | 8%
CSc1ccc(Oc2nc(C)ccc2/C(=N/O)NC2CCCCC2)cc1 | 1%
COc1ccc(-c2nc(CN(C)Cc3cccc4ccccc34)co2)cc1 | -11%
O/N=C(\NCc1c(F)cccc1F)c1ccc(Oc2ccc(Cl)cc2)nc1 | 6%
COCCN/C(=N\O)c1ccnc(Oc2cc(Cl)ccc2Cl)c1 | 27%
COc1ccc(CN/C(=N\O)c2ccc(C)nc2Oc2ccc(C)cc2OC)cc1 | 24%
O/N=C(/c1ccc(Oc2ccc(Cl)cc2)nc1)N1CCC2CCCCC2C1 (stereo not given) | 99%
O/N=C(\NC1CCCC1)c1ccnc(Oc2ccc(Cl)cc2)c1 | 93%
NCCc1cn(Cc2coc(-c3ccccc3Br)n2)cn1 | -5%
COC(=O)C1CCN(/C(=N\O)c2ccnc(Oc3ccc(F)c(Cl)c3)c2)CC1 | -5%
CCOc1ccccc1-c1nc(CN(CC)C2CCN(Cc3ccccc3)C2)co1 (stereo not given) | -5%
COc1ccccc1CCNCc1coc(-c2ccccc2Br)n1 | 6%
Cc1ccc([C@@H](C)NCc2coc(-c3ccc(O)cc3)n2)cc1 | 46%
CC1CCN(/C(=N\O)c2ccc(Oc3ccc(Cl)cc3)nc2)CC1 | 26%
CSc1ccc(Oc2nc(C)ccc2/C(=N/O)NCC2CC2)cc1C | 14%
Brc1ccc(-c2nc(CNCCN3CCCCC3)co2)cc1 | 43%
CCOc1ccc(-c2nc(CN(C)C3CCCCC3)co2)cc1 | 5%
Oc1ccc(-c2nc(CNC3CCCCCCCCCCC3)co2)cc1 | 60%
COc1ccc(Oc2nc(C)ccc2/C(=N/O)N2CCSC2)cc1 | 27%
CN(CCCNCc1coc(-c2cccc(F)c2)n1)c1ccccc1 | 5%
Cc1ccc(Oc2nc(C)ccc2/C(=N/O)NCc2c(F)cccc2F)cc1 | 13%
O/N=C(\NCc1ccccc1)c1ccc(Oc2cc(Cl)ccc2Cl)nc1 | 31%
COc1cccc(CN/C(=N\O)c2ccc(Oc3ccc4oc5ccccc5c4c3)nc2)c1 | 16%
CCN(Cc1coc(-c2cccc(OC)c2)n1)c1cccc2ccccc12 | 11%
Clc1ccc(-c2nc(CNC3CCN(Cc4ccccc4)C3)co2)c(Cl)c1 (stereo not given) | 18%
c1ccc(CNCc2coc(-c3cccc4ccccc34)n2)cc1 | 8%
Cc1ccccc1CNCc1coc(-c2ccc(O)cc2)n1 | 1%

SMILES | % inhibition
CC(NCc1coc(-c2cccs2)n1)C1CCCCC1 (stereo not given) | -3%
CCc1ccc(Oc2ncccc2/C(=N/O)NCc2ccncc2)cc1 | 5%
Cc1cc(C)cc(CN/C(=N\O)c2cccnc2OCC(C)(C)C)c1 | -8%
Cc1ccc([C@@H](C)NCc2coc(-c3cccc4ccccc34)n2)cc1 | 79%
CCC(CC)N/C(=N\O)c1cccnc1Oc1ccccc1F | 96%
FC(F)(F)c1ccc(-c2nc(CNCc3ccccc3C(F)(F)F)co2)cc1 | 0%
COc1cccc(CN/C(=N\O)c2cccnc2Oc2c(F)cccc2F)c1 | 17%
COc1ccccc1CCNCc1coc(-c2cccc3ccccc23)n1 | 43%
Clc1ccccc1-c1nc(CNCCc2ccccc2)co1 | -15%
CCOc1ccc(-c2nc(CNC(CC)COC)co2)cc1 (stereo not given) | 21%
O/N=C(\NC1CCC1)c1ccc(Oc2ccc3oc4ccccc4c3c2)nc1 | 94%
CCCN/C(=N\O)c1cccnc1Oc1ccc2ccccc2c1 | 25%
CSc1ccc(Oc2cc(/C(=N/O)NCc3ccncc3)ccn2)cc1 | 9%
O/N=C(/c1ccnc(Oc2ccc(F)c(Cl)c2)c1)N1CCCCC1 | 8%
N#CCCN(Cc1coc(-c2ccc(Br)cc2)n1)CC1CCCO1 (stereo not given) | 11%
CN1CCCC1CCN/C(=N\O)c1cccnc1Oc1cccc(C(F)(F)F)c1 (stereo not given) | 3%
CCC(C)(C)N/C(=N\O)c1ccnc(Oc2cccc3ccc(C)nc23)c1 | 51%
Cc1ccc(Oc2nc(C)ccc2/C(=N/O)NCC2CC2)cc1 | 74%
CCOc1ccccc1CN/C(=N\O)c1ccc(Oc2ccc(Cl)cc2)nc1 | 1%
COc1ccc(-c2nc(CN3C(C)C=CC3C)co2)cc1 (stereo not given) | 1%
Cc1cccc(Oc2ccc(/C(=N/O)NCc3cccnc3)cn2)c1 | 12%
Cc1ccccc1-c1nc(CN(C)C2CCN(C)CC2)co1 | 28%
Oc1ccc(-c2nc(CN(Cc3ccccc3)c3ccccc3)co2)cc1 | 11%
Cc1ccc(Oc2nc(C)ccc2/C(=N/O)NCC2CCCCC2)c(C)c1 | 62%
Cc1ccc(/C(=N/O)NC2CCCC2)c(Oc2ccc3oc4ccccc4c3c2)n1 | 99%
O/N=C(/c1ccnc(Oc2cccc3c2CCCC3)c1)N1CCSCC1 | 91%
O=C(c1ccco1)N1CCN(Cc2coc(-c3ccc(Cl)cc3Cl)n2)CC1 | 21%

SMILES | % inhibition
CCOc1ccccc1-c1nc(CNC(C)c2ccccc2)co1 (stereo not given) | -8%
O/N=C(/c1ccnc(Oc2ccc(Cl)cc2)c1)N1CCN(c2ccccc2)CC1 | 28%
O/N=C(\NC1CCCCC1)c1ccc(Oc2cc(Cl)ccc2Cl)nc1 | 98%
Oc1ccc(-c2nc(CN3CCCCCC3)co2)cc1 | 9%
CC(C)COc1ncccc1/C(=N/O)NCc1c(F)cccc1F | -9%
O/N=C(\NC1CC1)c1ccc(Oc2ccc3oc4ccccc4c3c2)nc1 | 82%
O/N=C(/c1ccc(Oc2cccc3c2CCCC3)nc1)N1CCSCC1 | 21%
Cc1ccc(/C(=N/O)N(C)Cc2ccco2)c(Oc2cccc3c2CCCC3)n1 | -8%
CSc1ccc(Oc2nc(C)ccc2/C(=N/O)n2nc(C)cc2C)cc1C | 16%
C=CCc1ccc(Oc2cc(/C(=N/O)NCc3ccc(OC)cc3)ccn2)c(OC)c1 | 88%
CCOc1cccc(-c2nc(CNCc3cccc(OC)c3)co2)c1 | -5%
Cc1ccc(/C(=N/O)NC2CCCC2)c(Oc2cc(Cl)ccc2Cl)n1 | 100%
O/N=C(\NC1CCc2ccccc21)c1ccc(Oc2ccc3oc4ccccc4c3c2)nc1 (stereo not given) | 19%
Cc1cc(N)nn1Cc1coc(-c2ccc(OC(F)(F)F)cc2)n1 | 97%
COc1ccc(Oc2nc(C)ccc2/C(=N/O)NCC2CC2)cc1 | 24%
CCOc1ccccc1CN/C(=N\O)c1cccnc1Oc1ccc(C(C)C)cc1 | 99%
CCOc1cccc(-c2nc(CN3CCCCC3)co2)c1 | -5%
CCC(NCc1coc(-c2ccc(C)cc2)n1)c1ccccc1 (stereo not given) | -6% and 4%
Nc1cc(-c2ccccc2)n(Cc2coc(-c3ccc(OC(F)(F)F)cc3)n2)n1 | -3%
Cc1ccc(C(C)NCc2coc(-c3cccc4ccccc34)n2)cc1 (stereo not given) | -2%
C#CCNCc1coc(-c2ccc(Cl)cc2Cl)n1 | 3%
CC1CCC(N/C(=N\O)c2cccnc2Oc2ccccc2Cl)CC1 (stereo not given) | 99%
COc1cc(-c2nc(Cn3cnc(C)c3)co2)cc(OC)c1OC | -15%
CCCc1nccn1Cc1coc(-c2ccc(Cl)cc2Cl)n1 | 50%
O/N=C(/c1ccnc(Oc2ccc(F)c(Cl)c2)c1)N1CC=CCC1 | 17%
CCOc1ccccc1CN/C(=N\O)c1cccnc1Oc1ccc(F)cc1 | 5%
Cn1nc(C(C)(C)C)cc1NCc1coc(-c2ccccc2Br)n1 | -43%

SMILES | % inhibition
CCOC(=O)C1CCCCN1Cc1coc(-c2ccccc2OCC)n1 (stereo not given) | 3%
COC[C@H]1CCCN1Cc1coc(-c2cccc(F)c2)n1 | 0%
CCOc1ccc(Oc2cc(/C(=N/O)NC3CCC(C)CC3)ccn2)cc1 (stereo not given) | 25%
CC(C)c1ccc(Oc2ncccc2/C(=N/O)NCc2ccco2)cc1 | 96%
O/N=C(/c1cccnc1Oc1ccc(Cl)cc1)N1CCC2CCCCC2C1 (stereo not given) | -20%
CSc1ccc(Oc2ncccc2/C(=N/O)NCc2cccnc2)cc1 | 2%
Cc1ccc(/C(=N/O)NC2CC2)c(Oc2ccc3ccccc3c2)n1 | 16%
Cc1ccc(/C(N)=N/O)c(Oc2cccc3ccc(C)nc23)n1 | 13%
O/N=C(\NCc1cccnc1)c1ccc(Oc2cc(Cl)ccc2Cl)nc1 | 8%
COc1ccc(Oc2nc(C)ccc2/C(=N/O)NC2CCCC2)cc1 | 101%
C#CCN(C)Cc1coc(-c2ccc(Br)cc2)n1 | 4%
Cc1cc(C)cc(Oc2ccc(/C(=N/O)NC3CCCC3)cn2)c1 | 98%
Cc1ccc(/C(=N/O)NCC2CC2)c(Oc2cccc3c2CCCC3)n1 | -5%
CN1CCCC1CCNCc1coc(-c2cccs2)n1 (stereo not given) | -4%
O/N=C(\NCc1cccs1)c1ccc(Oc2ccc3ccccc3c2)nc1 | -9%
COc1ccc(-c2nc(CN3CCN(c4cccc(Cl)c4)CC3)co2)cc1 | 10%
Cc1ccc(Oc2ncccc2/C(=N/O)NCC2CC2)c2c1CCC2 | 99%
CSc1ccc(Oc2cc(/C(=N/O)NCC3CCCO3)ccn2)cc1 (stereo not given) | 6%
COc1cccc(-c2nc(CN(C)Cc3cc(OC)c(OC)c(OC)c3)co2)c1 | -4%
Clc1ccccc1-c1nc(CN2CCCc3ccccc32)co1 | 1%
CC1CC(C)CN(/C(=N\O)c2ccnc(Oc3cccc(F)c3)c2)C1 (stereo not given) | -1%
COc1cc(CNCc2coc(-c3ccc(C(F)(F)F)cc3)n2)cc(OC)c1 | -1%
Cc1ccc(/C(=N/O)NC2CCc3ccccc32)c(Oc2ccc(F)c(F)c2)n1 (stereo not given) | 20%
CSc1ccc(Oc2nc(C)ccc2/C(=N/O)NC2CCc3ccccc32)cc1C (stereo not given) | 21%
